Numbering of substitutions follows the chain as printed.
Columns and labels:
Assay in all cases: PBM; 200 nM protein, PBS
Conditions in all cases: dsDNA, one strand shown
SIX6 [1] = biological target: T1, SIX6 (Homo sapiens, UniProt O95475 114-200, L167I)
T1 sequence: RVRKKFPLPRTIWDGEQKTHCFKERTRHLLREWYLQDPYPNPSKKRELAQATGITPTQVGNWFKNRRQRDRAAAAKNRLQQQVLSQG

SIX6 [2] = biological target: T2, SIX6 (Homo sapiens, UniProt O95475 114-200, L143V)
T2 sequence: T1 sequence with L30V, I54L

SIX6 [3] = biological target: T3, SIX6 (Homo sapiens, UniProt O95475 114-200, H141N)
T3 sequence: T1 sequence with H28N, I54L

SIX6 [4] = biological target: T4, SIX6 (Homo sapiens, UniProt O95475 114-200, T165P)
T4 sequence: T1 sequence with T52P, I54L

SIX6 [5] = biological target: T5, SIX6 (Homo sapiens, UniProt O95475 114-200, L143I)
T5 sequence: T1 sequence with L30I, I54L

SIX6 [6] = biological target: T6, SIX6 (Homo sapiens, UniProt O95475 114-200, T165G)
T6 sequence: T1 sequence with T52G, I54L

SIX6 [7] = biological target: T7, SIX6 (Homo sapiens, UniProt O95475 114-200, T139Q)
T7 sequence: T1 sequence with T26Q, I54L

SIX6 [8] = biological target: T8, SIX6 (Homo sapiens, UniProt O95475 114-200, T165A)
T8 sequence: T1 sequence with T52A, I54L

SIX6 [9] = biological target: T9, SIX6 (Homo sapiens, UniProt O95475 114-200, L167V)
T9 sequence: T1 sequence with I54V

SIX6 [10] = biological target: T10, SIX6 (Homo sapiens, UniProt O95475 114-200)
T10 sequence: T1 sequence with I54L

SIX6 [11] = biological target: T11, SIX6 (Homo sapiens, UniProt O95475 114-200, T165I)
T11 sequence: T1 sequence with T52I, I54L

SIX6 [12] = biological target: T12, SIX6 (Homo sapiens, UniProt O95475 114-200, L167M)
T12 sequence: T1 sequence with I54M

SIX6 [13] = biological target: T13, SIX6 (Homo sapiens, UniProt O95475 114-200, L143M)
T13 sequence: T1 sequence with L30M, I54L

Sequence	binding signal (SIX6 [1])	binding signal (SIX6 [2])	binding signal (SIX6 [3])	binding signal (SIX6 [4])	binding signal (SIX6 [5])	binding signal (SIX6 [6])	binding signal (SIX6 [7])	binding signal (SIX6 [8])	binding signal (SIX6 [9])	binding signal (SIX6 [10])	binding signal (SIX6 [11])	binding signal (SIX6 [12])	binding signal (SIX6 [13])
GATCCGGA	10.4 upbm affinity estimate (log intensity, higher = more binding, comparable within an allelic series)	9.71 upbm affinity estimate (log intensity, higher = more binding, comparable within an allelic series)	10.2 upbm affinity estimate (log intensity, higher = more binding, comparable within an allelic series)	9.25 upbm affinity estimate (log intensity, higher = more binding, comparable within an allelic series)	9.87 upbm affinity estimate (log intensity, higher = more binding, comparable within an allelic series)	10.4 upbm affinity estimate (log intensity, higher = more binding, comparable within an allelic series)	10.7 upbm affinity estimate (log intensity, higher = more binding, comparable within an allelic series)	10.3 upbm affinity estimate (log intensity, higher = more binding, comparable within an allelic series)	10.3 upbm affinity estimate (log intensity, higher = more binding, comparable within an allelic series)	10.4 upbm affinity estimate (log intensity, higher = more binding, comparable within an allelic series)	10.2 upbm affinity estimate (log intensity, higher = more binding, comparable within an allelic series)	–	–
ATCGATAC	11.2 upbm affinity estimate (log intensity, higher = more binding, comparable within an allelic series)	10.5 upbm affinity estimate (log intensity, higher = more binding, comparable within an allelic series)	11.2 upbm affinity estimate (log intensity, higher = more binding, comparable within an allelic series)	9.79 upbm affinity estimate (log intensity, higher = more binding, comparable within an allelic series)	10.3 upbm affinity estimate (log intensity, higher = more binding, comparable within an allelic series)	11.2 upbm affinity estimate (log intensity, higher = more binding, comparable within an allelic series)	11.3 upbm affinity estimate (log intensity, higher = more binding, comparable within an allelic series)	11.1 upbm affinity estimate (log intensity, higher = more binding, comparable within an allelic series)	11 upbm affinity estimate (log intensity, higher = more binding, comparable within an allelic series)	11 upbm affinity estimate (log intensity, higher = more binding, comparable within an allelic series)	11 upbm affinity estimate (log intensity, higher = more binding, comparable within an allelic series)	10.6 upbm affinity estimate (log intensity, higher = more binding, comparable within an allelic series)	10.9 upbm affinity estimate (log intensity, higher = more binding, comparable within an allelic series)
CGGCGGAA	8.84 upbm affinity estimate (log intensity, higher = more binding, comparable within an allelic series)	8.9 upbm affinity estimate (log intensity, higher = more binding, comparable within an allelic series)	8.85 upbm affinity estimate (log intensity, higher = more binding, comparable within an allelic series)	9.07 upbm affinity estimate (log intensity, higher = more binding, comparable within an allelic series)	8.96 upbm affinity estimate (log intensity, higher = more binding, comparable within an allelic series)	9.04 upbm affinity estimate (log intensity, higher = more binding, comparable within an allelic series)	8.95 upbm affinity estimate (log intensity, higher = more binding, comparable within an allelic series)	8.82 upbm affinity estimate (log intensity, higher = more binding, comparable within an allelic series)	8.8 upbm affinity estimate (log intensity, higher = more binding, comparable within an allelic series)	8.95 upbm affinity estimate (log intensity, higher = more binding, comparable within an allelic series)	8.9 upbm affinity estimate (log intensity, higher = more binding, comparable within an allelic series)	8.95 upbm affinity estimate (log intensity, higher = more binding, comparable within an allelic series)	8.9 upbm affinity estimate (log intensity, higher = more binding, comparable within an allelic series)
CGGCCTTC	8.62 upbm affinity estimate (log intensity, higher = more binding, comparable within an allelic series)	8.87 upbm affinity estimate (log intensity, higher = more binding, comparable within an allelic series)	8.82 upbm affinity estimate (log intensity, higher = more binding, comparable within an allelic series)	9 upbm affinity estimate (log intensity, higher = more binding, comparable within an allelic series)	8.94 upbm affinity estimate (log intensity, higher = more binding, comparable within an allelic series)	8.84 upbm affinity estimate (log intensity, higher = more binding, comparable within an allelic series)	8.59 upbm affinity estimate (log intensity, higher = more binding, comparable within an allelic series)	8.81 upbm affinity estimate (log intensity, higher = more binding, comparable within an allelic series)	8.94 upbm affinity estimate (log intensity, higher = more binding, comparable within an allelic series)	8.77 upbm affinity estimate (log intensity, higher = more binding, comparable within an allelic series)	8.7 upbm affinity estimate (log intensity, higher = more binding, comparable within an allelic series)	8.83 upbm affinity estimate (log intensity, higher = more binding, comparable within an allelic series)	8.77 upbm affinity estimate (log intensity, higher = more binding, comparable within an allelic series)

Source: paper PMC11006913
